What all share (test): NCI-60 one-dose screen, 48 h (100 = growth as untreated, 0 = no growth, -100 = all killed)
One assay has as its system NCI-H23 lung. The conditions noted are these: 10 µM unless noted.
For a further assay, the system named is NCI-H226 lung. As to conditions: 10 µM unless noted.
A further assay deals with NCI-H322M lung. As to conditions: 10 µM unless noted.
The next assay concerns HOP-62 NSCLC. The conditions noted are these: 10 µM unless noted.
A further assay relates to NCI-H460 lung. As to conditions: 10 µM unless noted.
The next assay concerns HOP-92 NSCLC. The conditions noted are these: 10 µM unless noted.
The test system of another assay is NCI-H522 lung. The conditions noted are these: 10 µM.
The subject of a further assay is 786-0 renal. The conditions noted are these: 10 µM unless noted.
In a further assay the test system is COLO 205 colon. The conditions noted are these: 10 µM unless noted.
Another assay relates to K-562 leukemia. As to conditions: 10 µM unless noted.
Another assay relates to MDA-MB-231 breast. The conditions noted are these: 10 µM unless noted.
In the next assay the test system is SF-268 CNS. The conditions noted are these: 10 µM unless noted.
A further assay concerns SF-295 CNS. The conditions noted are these: 10 µM unless noted.
For the next assay, the system named is SF-539 CNS. As to conditions: 10 µM unless noted.
The next assay relates to UACC-257 melanoma. The conditions noted are these: 10 µM unless noted.
Another assay deals with M14 melanoma. The conditions noted are these: 10 µM unless noted.
Another assay relates to A549/ATCC NSCLC. The conditions noted are these: 10 µM unless noted.
The next assay concerns DU-145 prostate. As to conditions: 10 µM unless noted.
The next assay has as its system MALME-3M melanoma. The conditions noted are these: 10 µM unless noted.
Another assay concerns RXF 393 renal. As to conditions: 10 µM unless noted.

The panel holds about 83,000 compounds, 20% with a hit somewhere; the sample as a whole holds those more often.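 Growth was measured after 48 h exposure to one concentration of compound in 96-well plates. Values under 10 count as active.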 Values without a mark were called inactive. Active and inactive are the calls of the source.

From PubChem BioAssay (NCI) come the findings set out here.

As for `CCOC(=O)c1sc(NC(=O)COc2ccc(/C=C3\CCc4cc(OC)ccc4C3=O)cc2)nc1C`, the growth with NCI-H23 lung is 96.6%; in the assay on NCI-H226 lung, 92.2%; with NCI-H322M lung it was 96.5%; in the assay with HOP-62 NSCLC, 103%; in the assay with NCI-H460 lung it was 111%; in the assay on HOP-92 NSCLC, 106%. Also, the growth with NCI-H522 lung was -2.75% (active); in the assay on 786-0 renal, 90.7%; with COLO 205 colon, 137%; with K-562 leukemia, 71.7%; in the assay on MDA-MB-231 breast, 94.1%; in the assay on SF-268 CNS, 80.1%. Also, the growth with SF-295 CNS was 118%; in the assay on SF-539 CNS, 95.1%; in the assay with UACC-257 melanoma it was 93.7%; in the assay on M14 melanoma it was 106%.
Take `COc1ccc(C2=NN(C(C)=O)C(c3c(C)nn(-c4ccccc4)c3N3CCOCC3)C2)cc1` (configuration not stated): the growth is 100% in the assay with NCI-H23 lung; 92.1% with NCI-H226 lung; 101% with NCI-H322M lung; 87.9% with HOP-62 NSCLC; 98.7% in the assay with NCI-H460 lung; 86.9% in the assay on HOP-92 NSCLC. The growth in the assay with A549/ATCC NSCLC is 85.5%; with 786-0 renal, 93%; with COLO 205 colon it was 90.9%; with DU-145 prostate, 107%; in the assay on K-562 leukemia, 99%; with MALME-3M melanoma it was 106%. The growth is 98.1% in the assay on MDA-MB-231 breast; 98.7% in the assay on RXF 393 renal; 95% in the assay on SF-268 CNS; 93.9% with SF-295 CNS; 93.7% in the assay with SF-539 CNS; 86.3% with UACC-257 melanoma. In addition, the growth in the assay with M14 melanoma is 94.8%.
With `Cc1ccc(S(=O)(=O)N2CCN(C(=O)CSc3nc4ccc(C)cc4[nH]3)CC2)cc1`, the growth with NCI-H23 lung is 105%; in the assay on NCI-H226 lung, 91.3%; in the assay with NCI-H322M lung it was 116%; in the assay with HOP-62 NSCLC it was 106%; with NCI-H460 lung, 110%; in the assay on HOP-92 NSCLC, 96.6%. The growth was 97.2% with NCI-H522 lung; 107% with 786-0 renal; 109% in the assay with DU-145 prostate; 74.8% in the assay with K-562 leukemia; 126% in the assay on MALME-3M melanoma; 92.3% in the assay with MDA-MB-231 breast. The growth in the assay with SF-268 CNS was 101%; with SF-295 CNS, 159%; in the assay with SF-539 CNS, 110%; in the assay with UACC-257 melanoma it was 63.4%; with M14 melanoma, 101%.
As for `Cc1cc(C)nc(NS(=O)(=O)c2ccc(Nc3nc4nc(SCc5ccccc5)nc(-c5ccc(O)cc5)c4c(=O)[nH]3)cc2)n1`, the growth with NCI-H23 lung is 106%; with NCI-H226 lung it was 93.8%; in the assay on NCI-H322M lung, 111%; in the assay with HOP-62 NSCLC, 93.4%; in the assay with NCI-H460 lung it was 107%; with HOP-92 NSCLC, -9.71% (active). In addition, the growth is 98% in the assay on A549/ATCC NSCLC; 97% in the assay with 786-0 renal; 103% with COLO 205 colon; 136% in the assay on DU-145 prostate; 84.2% with K-562 leukemia; 67.7% in the assay with MALME-3M melanoma. Also, the growth with MDA-MB-231 breast was 93.8%; in the assay on RXF 393 renal, 78.6%; in the assay on SF-268 CNS it was 84%; with SF-295 CNS, 83.3%; in the assay with SF-539 CNS, 98.9%; in the assay on UACC-257 melanoma it was 113%.
As for `COc1cc(/C=N/NC(=O)c2ccc(C(F)(F)F)nc2Nc2cc(Cl)ccc2C)cc(OC)c1OC`, the growth was 104% in the assay with NCI-H23 lung; 96.6% in the assay with NCI-H226 lung; 105% in the assay with NCI-H322M lung; 99.7% in the assay with HOP-62 NSCLC; 108% in the assay with NCI-H460 lung; -30% (active) in the assay on HOP-92 NSCLC. Moreover, the growth was 103% in the assay on A549/ATCC NSCLC; 97.7% in the assay with 786-0 renal; 109% in the assay on COLO 205 colon; 154% in the assay on DU-145 prostate; 83.8% with K-562 leukemia; 61.8% with MALME-3M melanoma. Moreover, the growth in the assay on MDA-MB-231 breast is 86.3%; in the assay with RXF 393 renal, 77.7%; in the assay with SF-268 CNS, 88.9%; in the assay on SF-295 CNS, 70.9%; in the assay with SF-539 CNS it was 103%; with UACC-257 melanoma it was 112%.
In the case of `N=C1c2nc3n(c2C(=O)c2nc4n(c21)CCCCC4)CCCCC3`, the growth was 97.3% with NCI-H23 lung; 98.3% in the assay with NCI-H226 lung; 110% with NCI-H322M lung; 122% with HOP-62 NSCLC; 92.6% in the assay on NCI-H460 lung; 126% in the assay with HOP-92 NSCLC. Besides, the growth with NCI-H522 lung was 90.9%; in the assay on 786-0 renal it was 120%; with DU-145 prostate, 113%; in the assay on K-562 leukemia, 102%; with MALME-3M melanoma it was 103%; with MDA-MB-231 breast, 117%. The growth with RXF 393 renal was 102%; in the assay with SF-268 CNS, 108%; with SF-295 CNS, 93.8%; in the assay on SF-539 CNS, 105%; in the assay on M14 melanoma it was 108%.
For the compound `COc1cc(/C=N/NC(=O)c2ccc(C(F)(F)F)nc2Nc2ccc(Cl)cc2C)ccc1O`, the growth with NCI-H23 lung is 47.9%; with NCI-H226 lung it was 39.6%; in the assay with NCI-H322M lung it was 25.5%; with HOP-62 NSCLC, 9.04% (active); with NCI-H460 lung it was 24.5%; with HOP-92 NSCLC, 40%. The growth with NCI-H522 lung is 44.6%; in the assay on 786-0 renal it was 4.66% (active); in the assay on COLO 205 colon it was 51.8%; in the assay with K-562 leukemia, 15.2%; with MALME-3M melanoma it was 15.1%; in the assay with MDA-MB-231 breast, 53.1%. Also, the growth in the assay on SF-268 CNS is 34.9%; in the assay with SF-295 CNS, 7.59% (active); in the assay on SF-539 CNS, 30.4%; in the assay with UACC-257 melanoma, 57.2%; in the assay with M14 melanoma, 50.9%.
`COc1ccc(C(=O)COc2cccc(/C=C3\CSc4ccc(Cl)cc4C3=O)c2)cc1`: the growth was 87.1% in the assay with NCI-H23 lung; 75.1% with NCI-H226 lung; 93.5% in the assay on NCI-H322M lung; 95.8% with HOP-62 NSCLC; 101% in the assay with NCI-H460 lung; 68% with HOP-92 NSCLC. Further, the growth with NCI-H522 lung was 61.7%; with 786-0 renal, 97.3%; in the assay with COLO 205 colon it was 123%; with K-562 leukemia, 22.1%; with MDA-MB-231 breast, 76.2%; in the assay with SF-268 CNS, 91%. Moreover, the growth in the assay on SF-295 CNS is 95.9%; in the assay on SF-539 CNS, 104%; in the assay with UACC-257 melanoma it was 89.3%; in the assay with M14 melanoma, 102%.
On to `Cc1ccc(N/N=C(/C(=O)c2ccc(Cl)cc2)c2nc(C)cc(=O)[nH]2)cc1`, for which the growth in the assay with NCI-H23 lung is 111%; in the assay on NCI-H226 lung, 107%; with NCI-H322M lung, 106%; with HOP-62 NSCLC, 94.2%; in the assay on NCI-H460 lung, 105%; in the assay with HOP-92 NSCLC, 91%. The growth in the assay with A549/ATCC NSCLC was 100%; in the assay on 786-0 renal, 82.9%; with COLO 205 colon, 116%; in the assay on DU-145 prostate it was 102%; with K-562 leukemia it was 91.7%; with MALME-3M melanoma it was 126%. The growth in the assay with MDA-MB-231 breast was 95.9%; with RXF 393 renal, 40.7%; in the assay on SF-268 CNS, 107%; in the assay on SF-295 CNS, 90%; in the assay with SF-539 CNS it was 85.3%; in the assay with UACC-257 melanoma, 105%. Also, in the assay on M14 melanoma, the growth is 82.7%.
